The text below walks through data of PubChem BioAssay (NCATS).

Results filed as inconclusive are left out. The source made the active and inactive calls. Unless noted, calls follow the shape of the dose curve; as a rule, active = well fitted curve in the direction sought with a large enough effect; inconclusive = small, poorly fitted or top-dose-only effect, or another doubt; inactive = no such curve, though single readings can be large; an effect the other way counts as inactive or inconclusive.

The target of test [1] is Calcium and integrin-binding protein 1 (Homo sapiens) (UniProt Q99828). Kind of test: Primary qHTS for Identification of Calcium Integrin Binding Protein 1 (CIB1) Competitor (AID 1508620).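 Also: GST tagged CIB1 binding a fluorescein labelled alphaIIb integrin peptide tracer; top concentration of the series differs between compounds; % is scaled to controls: 0 for no effect and ±100 for the full control effect.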 A digest of the protocol:
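Fluorescence polarization competition: CIB1-GST (1 uM final) preincubated with compound 15 min at room temperature, then FITC-labeled alphaIIb peptide (100 nM final) added for another 15 min. Polarization read at Ex 480/Em 540.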
In general terms: qHTS replaces the single test concentration by a dilution series.

Test [2] deals with Cytochrome P450 2C9 (Homo sapiens) (UniProt P11712). As to the kind of experiment: Cytochrome P450 family 2 subfamily C member 9 (CYP2C9) small molecule antagonists: luciferase biochemical (cell-free) qHTS assay (AID 1645842; active = well fitted curve in the direction sought with a large enough effect in the repeat runs; an effect the other way counts as inactive or inconclusive; also: nearly all actives have a fitted effect of over 55% in size; also: potency is read from the fitted curve at half-maximal effect; as to activity change, negative = inhibition: % is scaled to controls: 0 for no effect and ±100 for the full control effect). Summed up:
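P450-Glo CYP2C9 system: proluciferin substrate with enzyme in mix containing 0.4% BSA, 10 min at room temperature, then NADPH regeneration solution added and incubated 1 h at 37C. Detection reagent stopped reaction; luminescence read after 20 min as RLU.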

Test [3] in a line: Primary qHTS for inhibitors of nuclear receptor binding SET domain protein 2 (NSD2) in an isogenic RCH-ACV NSD2 p.E1099K mutant (9B) (AID 1645876). Also: nearly all actives have a fitted effect of over 70% in size. Also: potency is read from the fitted curve at half-maximal effect.
Test [4] can be described thus: Primary qHTS for inhibitors of nuclear receptor binding SET domain protein 2 (NSD2) in an RCH-ACV wild type WT cells (2C) (AID 1645877). Also: nearly all actives have a fitted effect of over 70% in size. Also: potency is read from the fitted curve at half-maximal effect.
The target of test [5] is N-terminal Xaa-Pro-Lys N-methyltransferase 1 (Homo sapiens) (UniProt Q9BV86). Kind of test: Confirmatory qHTS for Inhibitors of N-terminal methyltransferase 1 (NTMT1): MTaseGlo Assay (AID 1645874). Also: nearly all actives have a fitted effect of over 65% in size. Also: potency is read from the fitted curve at half-maximal effect.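 As to activity change, negative = inhibition: luminescence from SAH made as NTMT1 methylates SPKRIA peptide using SAM; 0% = DMSO control and -100% = no-enzyme control.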 A digest of the protocol:
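Enzyme mix (125 nM NTMT1, 100 uM SAM) + compound, 15 min RT; + 1 uM SPKRIA, 30 min RT, dark; MTase-Glo reagent 30 min, detection solution 30 min; luminescence. % inhibition vs no-enzyme/DMSO controls, 4-parameter Hill fit.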

Test [6] concerns the target Catechol O-methyltransferase (Homo sapiens) (UniProt P21964). As to the kind of experiment: Confirmatory Screen for Target Class Profiling of Small Molecule Inhibitors of Methyltransferases (AID 1745852; calls by dose curve; also: potency is read from the fitted curve at half-maximal effect). To be noted: MTase-Glo luminescence, SAH detection, recombinant enzyme; measured here: COMT max response; stronger effect = lower value.
Test [7] concerns the target Guanidinoacetate N-methyltransferase (Homo sapiens) (UniProt Q14353). Described as above. Particulars: MTase-Glo luminescence, SAH detection, recombinant enzyme; activity change, negative = inhibition: at 57.3 µM (top of the series) unless noted.
Test [8] concerns the target Nicotinamide N-methyltransferase (Homo sapiens) (UniProt P40261). The description is as above. Particulars: MTase-Glo luminescence, SAH detection, recombinant enzyme; measured here: NNMT max response; stronger effect = lower value.
For test [9], the target named is Phenylethanolamine N-methyltransferase (Homo sapiens) (UniProt P11086). The test is described as above. Particulars: MTase-Glo luminescence, SAH detection, recombinant enzyme; measured here: PNMT max response; stronger effect = lower value.
Sequence of Phenylethanolamine N-methyltransferase (Homo sapiens) (P11086 whole entry, looked up): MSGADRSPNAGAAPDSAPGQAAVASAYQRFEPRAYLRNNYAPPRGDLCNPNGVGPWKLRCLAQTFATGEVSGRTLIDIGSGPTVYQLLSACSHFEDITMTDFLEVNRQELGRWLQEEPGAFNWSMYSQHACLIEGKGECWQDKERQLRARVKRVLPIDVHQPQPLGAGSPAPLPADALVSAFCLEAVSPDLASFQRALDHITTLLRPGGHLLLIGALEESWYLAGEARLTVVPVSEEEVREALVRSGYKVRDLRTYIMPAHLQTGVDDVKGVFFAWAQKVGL

Sequence of Cytochrome P450 2C9 (Homo sapiens) (P11712 whole entry, looked up): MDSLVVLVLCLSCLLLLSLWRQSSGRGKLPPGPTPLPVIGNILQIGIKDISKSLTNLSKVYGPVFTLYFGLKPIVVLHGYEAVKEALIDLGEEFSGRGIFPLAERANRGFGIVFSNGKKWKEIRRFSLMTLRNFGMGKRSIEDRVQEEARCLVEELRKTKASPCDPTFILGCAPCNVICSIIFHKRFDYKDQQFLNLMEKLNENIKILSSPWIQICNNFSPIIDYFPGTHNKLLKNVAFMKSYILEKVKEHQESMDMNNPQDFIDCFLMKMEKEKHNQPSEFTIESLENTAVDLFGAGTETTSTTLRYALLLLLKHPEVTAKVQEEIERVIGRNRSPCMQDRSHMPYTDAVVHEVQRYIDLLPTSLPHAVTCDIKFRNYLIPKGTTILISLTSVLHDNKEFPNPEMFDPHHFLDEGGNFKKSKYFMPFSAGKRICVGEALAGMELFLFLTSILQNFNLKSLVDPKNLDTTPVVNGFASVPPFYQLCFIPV
Sequence of Calcium and integrin-binding protein 1 (Homo sapiens) (Q99828 whole entry, looked up): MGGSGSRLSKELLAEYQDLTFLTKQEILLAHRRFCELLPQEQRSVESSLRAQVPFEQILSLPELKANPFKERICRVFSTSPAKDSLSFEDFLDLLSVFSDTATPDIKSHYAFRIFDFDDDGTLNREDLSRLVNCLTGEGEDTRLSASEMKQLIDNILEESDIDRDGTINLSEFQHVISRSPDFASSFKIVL
Sequence of N-terminal Xaa-Pro-Lys N-methyltransferase 1 (Homo sapiens) (Q9BV86 whole entry, looked up): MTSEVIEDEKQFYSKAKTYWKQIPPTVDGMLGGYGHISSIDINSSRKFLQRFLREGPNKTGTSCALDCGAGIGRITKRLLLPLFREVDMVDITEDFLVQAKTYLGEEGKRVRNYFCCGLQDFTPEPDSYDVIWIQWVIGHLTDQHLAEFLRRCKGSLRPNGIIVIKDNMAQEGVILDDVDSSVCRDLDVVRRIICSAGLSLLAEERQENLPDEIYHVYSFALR
Sequence of Nicotinamide N-methyltransferase (Homo sapiens) (P40261 whole entry, looked up): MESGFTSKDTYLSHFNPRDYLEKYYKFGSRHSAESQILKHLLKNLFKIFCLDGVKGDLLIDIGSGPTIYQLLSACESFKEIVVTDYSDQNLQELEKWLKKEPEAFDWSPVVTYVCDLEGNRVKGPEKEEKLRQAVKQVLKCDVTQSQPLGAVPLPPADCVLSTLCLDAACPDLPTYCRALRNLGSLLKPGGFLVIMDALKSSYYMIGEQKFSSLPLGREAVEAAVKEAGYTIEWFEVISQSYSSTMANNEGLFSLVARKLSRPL
Sequence of Catechol O-methyltransferase (Homo sapiens) (P21964 whole entry, looked up): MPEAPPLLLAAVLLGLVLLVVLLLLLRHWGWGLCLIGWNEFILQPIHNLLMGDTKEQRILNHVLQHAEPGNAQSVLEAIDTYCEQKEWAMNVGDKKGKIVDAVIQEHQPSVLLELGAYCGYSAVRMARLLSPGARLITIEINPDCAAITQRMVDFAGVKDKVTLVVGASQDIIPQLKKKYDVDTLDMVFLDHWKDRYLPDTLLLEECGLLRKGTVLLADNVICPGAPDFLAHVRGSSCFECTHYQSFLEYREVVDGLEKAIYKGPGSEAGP

Consider `COC(=O)Cn1nc(-c2cccc(OC)c2)c2ccccc21`, for which the Potency entry in test [1], in test [3] and in test [4] was “inactive” each time. For the same compound, the Potency in test [2] was 13.5 µM (active).

In the case of `Cc1ccc(C)c(NC(=O)CNS(=O)(=O)c2ccc3[nH]c(=O)oc3c2)c1`, the Potency result in test [1], in test [2], in test [3] and in test [4] was “inactive” in each case.

In the case of `CS(=O)(=O)c1ccccc1N1CCN(c2nc3c(c(=O)[nH]2)CSCC3)CC1`, the Potency entry in test [1], in test [3] and in [4] was “inactive” throughout. The Potency in test [2] is 8.49 µM (active).

In the case of `O=C(NC1Cc2ccccc2N(C[C@@H](O)CO)C1=O)c1cc2cc(Cl)sc2[nH]1` (some centres not stated), the Potency entry in [1] is “inactive”. For the same compound, the Potency in [2] was 21.3 µM (active).

On to `CCCCC(=O)N1c2ccccc2NC2=C(C(=O)CCC2)C1c1ccccc1Cl` (configuration not stated), for which, in test [1], the Potency result was “inactive”. Also, in test [2], the Potency is 12 µM (active).

Regarding `COc1cccc(C(=O)NCCNc2nc3cc(C)cc(C)c3cc2C#N)c1`, the Potency result in test [1], in test [5] and in [4] was “inactive” in each case. Also, the Potency in test [2] is 1.69 µM (active).

Regarding `O=C(Nc1cc(-c2ccccc2)nn1-c1ccccc1)c1ccc([N+](=O)[O-])cc1`, the Potency result in [1], in test [3] and in test [4] was “inactive” in each case. In test [2], the Potency is 1.51 µM (active).

On to `O=C(Nc1cc(-c2ccccc2)nn1-c1ccccc1F)c1ccc([N+](=O)[O-])cc1`, for which the Potency entry in test [1] and in [4] was “inactive” throughout. Further, in test [2], the Potency is 6.74 µM (active).

`Cc1cn(-c2cc(NC(=O)c3ccc(C)c(Nc4nccc(-c5cnccn5)n4)c3)cc(C(F)(F)F)c2)cn1`: the Potency result in test [1], in test [3] and in test [4] was “inactive” in each case. Further, the Potency in test [2] was 1.51 µM (active).

Regarding `CC(C)Oc1ccc(-c2nc(-c3cccc4c3CCC4NCCC(=O)O)no2)cc1C#N` (configuration not stated), the Potency result in [1], in test [2], in test [3] and in [4] was “inactive” in each case.

As for `NC(=O)c1ccc(F)c2c1C[C@@H](N(C1CCC1)C1CCC1)CO2`, the Potency result in test [1], in test [2], in test [3] and in test [4] was “inactive” throughout.

Consider `N#Cc1cccc(-c2c[nH]c3ncnc(N4CCOCC4)c23)c1`, for which the Potency entry in test [1] is “inactive”. In addition, the Potency was 2.39 µM (active) in test [2], 39.8 µM (active) in test [5] and 24.1 µM (active) in test [7]. The activity in test [6] was -74.9%; in test [8] it was -64.5%; in test [9], -72.3%.

Take `O=C(c1c2ccccc2cc2ccccc12)N1CCC(N2CCC[C@@H](C(=O)N3CCOCC3)C2)CC1`: the Potency result in test [1], in test [2], in [3] and in test [4] was “inactive” in each case.

Take `CN(C)C(=O)C(O)C(Cc1ccccc1)NC(=O)c1cc2cc(Cl)ccc2[nH]1` (configuration not stated): the Potency result in [1], in [3] and in [4] was “inactive” throughout. Also, the Potency in test [2] was 10.7 µM (active).

Consider `COc1cccc(CNc2ccc(S(=O)(=O)Nc3nc4ccccc4s3)cc2)c1O`, for which the Potency entry in test [1], in test [3] and in [4] was “inactive” in each case. In addition, the Potency in [2] was 6.74 µM (active).

As for `COc1cc(OC)cc(-c2ccc3c(-c4ccc(F)cc4)[nH]nc3n2)c1`, the Potency entry in test [1], in test [3] and in test [4] was “inactive” in each case. Moreover, the Potency in test [2] was 7.56 µM (active).

With `Fc1ccccc1-c1nc2ccn(Cc3ccc(-c4ccc(C(F)(F)F)cc4C(F)(F)F)nn3)cc-2n1`, the Potency result in test [1], in [3] and in test [4] was “inactive” throughout. For the same compound, in test [2], the Potency is 23.9 µM (active).

As to `CC(C)(C)NS(=O)(=O)c1ccc(-c2ccc3[nH]nc(N)c3c2)cc1`, the Potency entry in [1] was “inactive”. For the same compound, the Potency in test [2] was 13.5 µM (active).

Consider `COc1ccc(CCc2nc3cc(-c4c(C)noc4C)ccc3n2C[C@H](C)N2CCOCC2)cc1Cl`, for which the Potency entry in test [1] is “inactive”. For the same compound, the results for the Potency in [2], in test [3] and in [4] were 15.1 µM (active), 3.65 µM (active) and 2.58 µM (active), respectively.

For `On1ncc(C2CCNCC2)c1-c1cccc(-c2ccccc2)c1`, the Potency result in [1], in test [2] and in test [4] was “inactive” each time.

Regarding `CN1C(=O)N(c2cc(Cl)cc(Cl)c2)C(=O)[C@@]1(C)Cc1ccc(Br)cc1`, the Potency result in [1] was “inactive”. In addition, in test [2], the Potency was 3.38 µM (active).

Consider `CC[C@@H](Nc1c(Nc2cccc(C(=O)N(C)C)c2O)c(=O)c1=O)c1ccc(C)o1`, for which the Potency result in [1] and in test [3] was “inactive” throughout. For the same compound, the Potency in test [2] was 2.39 µM (active).

As for `COc1cn(-c2ccc(-n3cccn3)cc2F)nc(-c2ccnn2-c2ccccc2)c1=O`, the Potency entry in test [1], in [3] and in [4] was “inactive” each time. In addition, in test [2], the Potency was 15.1 µM (active).

Consider `O=C(NCCN1CCCC1)c1cc(-c2ccc(CN3CCOCC3)cc2)nc2ccc(F)cc12`, for which the Potency entry in test [1], in [5], in test [3] and in test [4] was “inactive” in each case.

On to `O=C(CC1CC(c2ccc(F)cc2F)=NO1)N1CCOCC1` (configuration not stated), for which the Potency result in test [1], in test [2], in [3] and in test [4] was “inactive” in each case.
